Screening data deposited in PubChem by National Center for Advancing Translational Sciences (NCATS).
The sample as a whole holds a higher share of hits than the screen did.
KDM5B inh – inhibitors of human KDM5B histone demethylase | Q9UGL1 | 220,000 tested, 2.6% active | KDM5B demethylase, FDH-coupled NADH fluorescence (FDH is formaldehyde dehydrogenase) | AID 1347165 | Potency, µM (titrated, usually from 57.7 µM), most hits filed as inhibitors; active = well fitted inhibition curve with a large enough effect; also: 0% is about no effect; nearly all actives have a fitted effect of over 70% in size
Target sequence (Q9UGL1 whole entry, looked up): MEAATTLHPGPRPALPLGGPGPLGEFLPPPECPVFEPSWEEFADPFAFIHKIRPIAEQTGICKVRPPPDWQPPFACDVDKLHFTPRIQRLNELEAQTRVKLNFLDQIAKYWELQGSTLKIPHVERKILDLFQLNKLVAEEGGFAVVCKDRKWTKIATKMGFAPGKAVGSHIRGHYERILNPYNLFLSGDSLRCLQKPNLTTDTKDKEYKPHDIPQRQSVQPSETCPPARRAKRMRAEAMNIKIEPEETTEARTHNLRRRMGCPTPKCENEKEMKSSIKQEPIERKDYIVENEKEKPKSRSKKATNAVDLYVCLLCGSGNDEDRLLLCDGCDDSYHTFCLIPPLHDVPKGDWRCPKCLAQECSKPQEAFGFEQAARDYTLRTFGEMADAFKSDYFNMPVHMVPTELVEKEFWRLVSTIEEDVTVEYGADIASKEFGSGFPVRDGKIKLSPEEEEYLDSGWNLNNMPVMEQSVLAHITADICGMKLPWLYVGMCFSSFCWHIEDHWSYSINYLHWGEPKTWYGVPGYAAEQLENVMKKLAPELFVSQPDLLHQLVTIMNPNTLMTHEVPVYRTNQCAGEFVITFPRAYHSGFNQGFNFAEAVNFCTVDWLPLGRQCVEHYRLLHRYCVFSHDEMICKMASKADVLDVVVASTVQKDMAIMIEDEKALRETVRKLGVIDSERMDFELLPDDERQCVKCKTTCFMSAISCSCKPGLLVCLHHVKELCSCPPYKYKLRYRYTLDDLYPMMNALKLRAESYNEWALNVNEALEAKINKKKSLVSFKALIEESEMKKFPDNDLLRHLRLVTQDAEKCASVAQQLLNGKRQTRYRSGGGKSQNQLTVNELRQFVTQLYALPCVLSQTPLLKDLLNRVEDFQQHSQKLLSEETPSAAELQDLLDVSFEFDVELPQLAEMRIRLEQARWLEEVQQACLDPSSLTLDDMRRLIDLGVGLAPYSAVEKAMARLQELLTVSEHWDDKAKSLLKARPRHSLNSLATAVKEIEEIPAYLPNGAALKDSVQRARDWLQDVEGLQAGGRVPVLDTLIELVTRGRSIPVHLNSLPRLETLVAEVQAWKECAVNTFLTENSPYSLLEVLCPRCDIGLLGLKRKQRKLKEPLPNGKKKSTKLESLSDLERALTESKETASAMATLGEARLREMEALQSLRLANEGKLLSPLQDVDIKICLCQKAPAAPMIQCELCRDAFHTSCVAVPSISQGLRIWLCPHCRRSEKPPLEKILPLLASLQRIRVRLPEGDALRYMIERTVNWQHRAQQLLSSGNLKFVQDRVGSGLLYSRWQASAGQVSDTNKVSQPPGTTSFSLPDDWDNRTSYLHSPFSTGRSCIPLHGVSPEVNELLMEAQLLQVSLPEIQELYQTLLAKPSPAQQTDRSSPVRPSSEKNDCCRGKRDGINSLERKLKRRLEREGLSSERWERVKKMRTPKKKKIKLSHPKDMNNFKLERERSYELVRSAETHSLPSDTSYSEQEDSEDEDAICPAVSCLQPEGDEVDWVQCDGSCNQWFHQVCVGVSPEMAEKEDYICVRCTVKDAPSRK
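Inhibition is measured as reduced NADH fluorescence generation from FDH coupling to formaldehyde release. Truncated KDM5BΔAP at 200 nM final acts on H3K4me3 peptide (12.5 µM in substrate mix) in pH 7.5 HEPES buffer with Tween-20, 30 min, room temperature.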
* hit, by the source's call; i = inactive. Potency is read from the fitted curve at half-maximal effect.

SMILES | KDM5B inh
CC(Sc1ccc(Br)cn1)C(=O)Nc1cccc(Br)c1 (stereo not given) | i
Cc1nc2ncnn2c(C)c1CCC(=O)NCc1cc2n(n1)CCCNC2 | i
CCCC(C)N1CC2(CCN(C(=O)c3cc(Cl)ccc3C)CC2)OC1=O (stereo not given) | i
Cc1cc(C)cc(NC(=S)N[C@H]2CO[C@H]3[C@@H]2OC[C@H]3OC(=O)NC2CCCCC2)c1 | i
CC(=O)Nc1ccc2c(ccn2CCN2CCOCC2)c1 | i
CCCNC(=O)[C@@H]1Cc2cn(Cc3cccnc3)c3cccc(c23)[C@H](CC(C)C)N1 | i
Cc1ccc(-c2cnc(SCC(=O)Nc3ccc(Br)cc3)o2)cc1C | i
CNC(=O)[C@@H]1CN(C(=O)c2nccc3ccccc23)C[C@H]1COC | i
CC(N)(C(=O)O)c1ccccc1 (stereo not given) | i
O=C(NCc1ccccc1)C1CCCN(c2cnc3ccccc3n2)C1 (stereo not given) | i
Cc1cccc(CNC(=O)c2cc3c(N4CCCC4)nc(C)cn3n2)c1 | i
Cc1sc(NC(=O)c2ccsc2)c(C#N)c1C | i
COc1ccc(CSc2nc3ncccc3[nH]2)cc1 | i
Cc1cn2nc(C(=O)NCc3ccccc3)cc2c(N(C)Cc2ccccc2)n1 | 31.6µM*
CCCCN(Cc1ccccc1)c1ccc(NS(=O)(=O)c2ccc3c(c2)CCCC3)cc1C(=O)O | i
CC(Cc1ccncc1)Nc1nccc(-c2cnn(-c3ccccc3)c2)n1 (stereo not given) | 31.6µM*
Cc1nnc([C@@H]2CC(F)(F)CN2C(=O)c2cccc3[nH]ccc23)o1 | 28.2µM*
Cc1ccc(-c2ncc(NC(=O)c3cc(F)ccc3F)cn2)cc1 | 28.2µM*
C[C@@H](C(=O)Nc1ccc(N(C)C)cc1)n1nnc2ccccc2c1=O | i
CC(C)Sc1nc2c(c(=O)n(C)c(=O)n2C)n1Cc1cccc2ccccc12 | i
CC1(NC(=O)Cc2ccc3ccccc3c2)CCCC1 | i
COc1ccccc1OCCNC(=O)c1ccc(Cn2ccn3nc4c(c3c2=O)CCCC4)cc1 | 25.1µM*
O=[N+]([O-])c1cccc(/C=N/O)c1 | i
COc1ccc(C(=O)N2CCC3(CC2)c2[nH]c4ccccc4c2CCN3C)c(OC)n1 | i
NNC(=S)Nc1ccc(Br)cc1 | i
SMILES | KDM5B inh
O=C(CSC12CC3CC(CC(C3)C1)C2)NCCc1ccc(F)cc1 | i
Cc1ncncc1C(=O)O | i
Cc1ccc(NC(=O)Cc2n[nH]c(=O)c3ccccc23)c(F)c1 | i
CSCC[C@H](NC(=O)[C@H](C)n1nnc2ccccc2c1=O)C(=O)O | i
Cc1cc(C)c(NC(=O)C(C)SCCO)c(C)c1 (stereo not given) | i
CCCC(=O)Nc1ccc(-c2csc(N)n2)cc1 | i
O=C(NCc1ccccn1)c1ccc(Br)cc1 | i
CN(C)c1ccc(CN[C@H]2CC(C)(C)[C@@H]3C[C@@](C)(O)CC[C@]23CCC(=O)N2CCOCC2)cc1 | i
CN(C)c1ccc(CN2CCNc3cc(Nc4cccnc4)ncc3C2)cc1 | i
CN(C)C(=O)c1cnn2ncccc12 | 31.6µM*
COc1cc(F)ccc1-c1cc(C(=O)NCc2cccnc2)c2c(c1)ncn2C | 35.5µM*
CCOc1cccc2cc(-c3nc(-c4ccccc4Cl)no3)c(=O)oc12 | i
COc1cccc(N2C(=O)c3cc4oc(C)cc4n3CC2(C)C(=O)NC2CCCCCC2)c1 (stereo not given) | i
COc1cccc(NC(=O)O[C@@H]2CO[C@H]3[C@@H]2OC[C@@H]3Nc2nccc(-c3ccccc3)n2)c1 | i
COc1ccccc1-c1[nH]nc2ncc(C(=O)Nc3ccc4[nH]ccc4c3)nc12 | i
CN(C)C(=O)CN(C)C(=O)Cn1c(=O)c2c(ncn2Cc2ccco2)n(Cc2ccccc2)c1=O | i
O=C(CSCc1nc2ccccc2c(=O)[nH]1)Nc1cccc(O)c1 | i
Cc1ccsc1CN1CCc2[nH]nc(C(=O)N(C)C)c2C1 | i
CN(C)CCn1cc(C(=O)c2cc(Cl)ccc2O)cc1-c1nc2ccccc2c(=O)[nH]1 | i
CCC(NC(=O)C1CCN(C(=O)c2cccc3ccccc23)CC1)c1ccc(Cl)cc1 (stereo not given) | i
CC(=O)c1cccc(NC(=O)O[C@@H]2CO[C@H]3[C@@H]2OC[C@@H]3Nc2nccc(-c3ccccc3)n2)c1 | i
O=C(c1nc(-c2ccc(Cl)cc2Cl)c2ccccn12)N1CCOCC1 | 89.1µM*
COc1ccc(Cl)cc1C(=O)N1CCC2(CC1)CN(C)CCN2C | i
Cc1noc(-c2ccn3c(CNC(=O)c4nccc5ccccc45)nnc3c2)n1 | 31.6µM*
O=C(NCc1cccc(F)c1)C1CCCN(c2nc3ncccc3o2)C1 (stereo not given) | i
SMILES | KDM5B inh
CN1CCN(C(C(=O)O)c2cn(CCC(=O)O)c3ccc(Br)cc23)CC1 (stereo not given) | i
Cc1nnc(-c2cc(-c3ccc([S+](C)(=O)[O-])cc3)ccn2)n1Cc1cccnc1 | i
COc1ccc(NC(=O)COC(=O)c2cc3ccccc3cc2O)cc1Cl | i
CC(=O)c1ccc(-c2cccc(Cl)c2Cl)o1 | i
O=c1ncn(CC2CC2)c2ccc(-c3ccc(F)cc3)nc12 | 35.5µM*
COc1ccc(CC(=O)Nc2cccc(-c3ccc4nnc(C)n4n3)c2)cc1 | i
C1CNCC(c2nc(CCOCC3CC3)no2)C1 (stereo not given) | i
O=C(Cn1cnnn1)N1CCc2onc(-c3cccc4ccccc34)c2C1 | 31.6µM*
Cc1cn2nc(C(=O)N3CCC(C(=O)NC4CCC(C)CC4)CC3)cc2c(=O)[nH]1 (stereo not given) | i
COc1ccc(CCC(=O)N[C@@H]2CN(c3ncccn3)C[C@H]2CN(C)C)cc1 | 22.4µM*
O=C(c1nc2c(o1)CCN(Cc1cc(F)ccc1F)CC2)N1CCOCC1 | i
COc1cccc(CC(=O)N[C@@H]2CCC[C@@H](C(=O)NCc3cc(C)on3)CC(=O)N(C)C2)c1 | i
Cc1cn2nc(C(=O)N3CCN(C(=O)c4ccco4)CC3)cc2c(N2CCCC2)n1 | 31.6µM*
O=S(Cc1ccc(Cl)cc1)Cc1c(Cl)cccc1Cl (stereo not given) | i
Cc1ccc(NC(=O)Cc2nc(CSc3nncn3-c3ccccc3)cs2)cc1 | i
O=C(Nc1ncc(-c2ccccc2)c2c1OCC2)c1cn[nH]c1 | i
Cc1ccc(CS(=O)Cc2ccccc2F)cc1 (stereo not given) | i
Clc1ccc(-c2cnc3n2C[C@H](CNCc2ccc4c(c2)OCO4)OC3)cc1 | i
CCC(C(=O)Nc1ccc2c(c1)CN(Cc1ccc(OC)cc1OC)C(=O)C(C)O2)c1ccccc1 (stereo not given) | i
CCOCCCNCc1c(OCC)ccc2ccccc12 | i
COc1ccccc1-c1[nH]nc2ncc(C(=O)NCc3ccccc3)nc12 | 31.6µM*
O=C(CN1CCCC1=O)N1CCC(C2CCNC2)CC1 (stereo not given) | i
CCc1cccc(C)c1NC(=O)Cn1nc2n(c1=O)CCCCC2 | i
CS(=O)(=O)c1cccc(C(=O)N2CCCCCCC2)c1 | i
CC(=O)N1CC[C@@H](CC(=O)O)[C@@H](CC2=NCCc3ccccc32)C1 | i
